High-throughput results (PubChem BioAssay)
Pf growth 48h = P. falciparum growth inhibition at 48 hours (one generation); AID 504832; P. falciparum luciferase growth in erythrocytes, 48 h; 310,000 compounds, 5.9% hits; Potency, µM (series often up to 28.7 µM), actives largely listed as inhibitors; active = well fitted inhibition curve with a large enough effect; inconclusive = small, poorly fitted or top-dose-only effect, or another doubt; inactive = no such curve, though single readings can be large or run the other way
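Luminescence readout; reporter = integrated firefly luciferase in P. falciparum. RBC culture at 2% hematocrit, 0.1% parasitemia final, 37 C/5% CO2; decreased signal taken as growth inhibition.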
Pf growth 96h = inhibits malaria parasite growth, 96 h; 320,000 compounds, 6.9% hits; AID 504834; P. falciparum luciferase reporter growth, 96 h; Potency, µM (series often up to 28.7 µM), actives largely listed as inhibitors; active = well fitted inhibition curve with a large enough effect; inconclusive = small, poorly fitted or top-dose-only effect, or another doubt; inactive = no such curve, though single readings can be large or run the other way
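Readout is luminescence from an integrated firefly luciferase in P. falciparum. Red cells, 2% hematocrit and 0.05% parasitemia final, were cultured with compound through two parasite generations (96 hours) at 37 C, 5% CO2.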
SARS PLP yeast = inhibitors of SARS-CoV papain-like protease in yeast; Potency, µM (titrated, usually from 32.9 µM), hits mostly activators; S. cerevisiae expressing SARS-CoV PLpro, growth rescue; 330,000 compounds, 0.19% hits; note: nearly all actives have a fitted effect of over 55% in size
RE007 growth inh = less growth of the S. pombe RE007 Vpr strain; S. pombe RE007 Vpr strain, BacTiter-Glo ATP luminescence, 24 h; Potency, µM (titrated, usually from 92.2 µM), most hits filed as inhibitors; 360,000 compounds, 0.21% hits; active = well fitted falling curve with a large enough effect; inconclusive = small, poorly fitted or top-dose-only effect; inactive = no such curve, though single readings can be large or run the other way; note: nearly all actives have a fitted effect of over 50% in size
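Fission yeast strain RE007, carrying one chromosomally integrated HIV-1 vpr copy, was seeded at OD 0.01 in PMG+AL medium with 23 nL pinned compound. After 24 h at 30 °C and 99% humidity, viability was read by BacTiter-Glo luminescence.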
NS1 inh = inhibitors of influenza NS1 protein function; Potency, µM (doses to about 46.1 µM); 270,000 compounds, 0.4% hits; note: actives are rising curves; nearly all actives have a fitted effect of over 50% in size
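Compounds were scored for reversing the slow growth caused by influenza A NS1 in S. cerevisiae, measured by optical density at 600 nm. Assay medium contained 2% galactose at pH 6.0; NS1-free yeast of the same strain were the positive control.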
Flu NS1 inh = validation of influenza NS1 protein function inhibitors | activity change, negative = inhibition, % at 32.9 µM | 1,400 tested, under 10 active | influenza NS1 function cell assay, 15-point titration | AID 492980 | shares compounds with NS1 inh
PR8 titer = influenza NS1 inhibitors: inhibition of influenza A/PR/8/34 replication; 95 compounds, 30% hits; AID 504647; MDCK infected influenza A/PR/8/34, virus titer TCID50; hits give low values; virus titer (log TCID50), log10 TCID50 at 5 µM; shares compounds with NS1 inh; call rule not given here
Each line names hits and unclear results; the compound was inactive in the other large screens (follow-up assays come after a bar, where shown). Shown are actives, neighbours in structure and some others; about 9.5% of the full set was active somewhere. Unless noted, calls come from the whole dose curve.

CCOc1ccc(S(=O)(=O)N(C)c2ccc(OCC(=O)Nc3nc4ccccc4s3)cc2)cc1	Pf growth 96h inconclusive
CC(=O)OC1C2CCCC1C(N1CCCC1)CC2 (stereo not drawn)	NS1 inh inconclusive | Flu NS1 inh inactive
CN(C)c1ccc(/C=N\NC(=O)c2cnc3ccccc3c2)cc1	none (no result: Pf growth 48h, Pf growth 96h, SARS PLP yeast, RE007 growth inh)
CCc1ccccc1NC(=S)/N=C(\N)Nc1nc(C)c2cc(C)ccc2n1	Pf growth 48h 2.9µM, Pf growth 96h inconclusive, NS1 inh inconclusive | Flu NS1 inh inactive
COc1ccc(NC(=O)NNC(=O)COc2ccc3ccccc3c2)cc1	none
CCOC(=O)C1=C(C)N=C2SC(C)C(=O)N2C1c1ccc(C(=O)OC)cc1 (stereo not drawn)	Pf growth 96h 3.7µM, NS1 inh 7.9µM | Flu NS1 inh inactive
OCC[C@@H]1C[C@@H](O)[C@H](O)[C@@]2(OCCc3ccccc32)O1	none
CCC(CC)c1nnc(NC(=O)c2cccc(S(=O)(=O)N3CCc4ccccc43)c2)s1	Pf growth 48h 14.7µM, Pf growth 96h inconclusive, NS1 inh 8.91µM | Flu NS1 inh inactive
CC1=NN=C(c2ccc(N)cc2)c2cc3c(cc2C1)OCO3	Pf growth 48h 12µM, Pf growth 96h inconclusive, NS1 inh 35µM (no result: SARS PLP yeast) | Flu NS1 inh inactive
CC(=O)N1CCN(c2ccc(S(=O)(=O)N3CCOCC3)cc2[N+](=O)[O-])CC1	none (no result: Pf growth 48h, Pf growth 96h, NS1 inh)
CCCNC(=O)Cn1cnc2sc(C(=O)N3CCC4(CC3)OCCO4)c(C)c2c1=O	none
Cn1c(=O)c2c(ncn2CC(=O)N/N=C/c2ccc(Br)s2)n(C)c1=O	Pf growth 48h inconclusive, Pf growth 96h inconclusive
CN(c1ccccc1)S(=O)(=O)c1nnc(NC(=O)C2CCCCC2)s1	none
c1cncc(-c2nc(NCCCn3ccnc3)c3ccccc3n2)c1	Pf growth 96h inconclusive
COC(=O)c1c(NC(=O)c2ccco2)sc2c1CCN(C(C)C)C2	Pf growth 96h inconclusive
Cc1[nH]c2ccccc2c1N=Nc1ccccc1C(=O)O	Pf growth 48h inconclusive, Pf growth 96h 10.4µM, NS1 inh 4.47µM | Flu NS1 inh inactive
CCCN1CCN(CCCNC(=O)C(CC)n2nc(C)n3c(cc4occc43)c2=O)CC1 (stereo not drawn)	Pf growth 96h inconclusive
COc1ccc(NC(=O)/C(=C\c2cccnc2)NC(=O)c2cccs2)cc1	none
Cc1nnc(-c2cccc(Br)c2)c2cn(-c3cccc(Br)c3)nc12	Pf growth 48h inconclusive, Pf growth 96h inconclusive, NS1 inh 8.91µM | Flu NS1 inh inactive
Cc1ccc2cc3c(N)c(C(=O)Nc4c(C)[nH]c(=O)[nH]c4=O)sc3nc2c1	Pf growth 96h inconclusive, NS1 inh inconclusive
O=C(C1=C[C@@H](c2coc3ccccc3c2=O)C[C@@H](OCc2ccc(CO)cc2)O1)N1CCN(Cc2ccc3c(c2)OCO3)CC1	Pf growth 48h inconclusive, Pf growth 96h inconclusive
N#CCCn1cc(C(CC(=O)c2ccc(Br)cc2)C(=O)O)c2ccccc21 (stereo not drawn)	NS1 inh 8.9µM (no result: Pf growth 48h) | Flu NS1 inh inactive
COc1ccc(CCCNC(=O)C2Cc3c(-c4ccc5c(c4)OCO5)ccnc3O2)cc1 (stereo not drawn)	none (no result: Pf growth 48h, Pf growth 96h, SARS PLP yeast, NS1 inh)
CN1CC(c2ccccn2)C2(SC(=S)N(Cc3ccccc3)C2=O)C12C(=O)Nc1ccccc12 (stereo not drawn)	Pf growth 48h inconclusive, Pf growth 96h inconclusive, NS1 inh inconclusive
CC(C)CC(=O)NC(NC(=S)Nc1sc2c(c1C#N)CCCC2)C(Cl)(Cl)Cl (stereo not drawn)	Pf growth 96h inconclusive, NS1 inh 7.1µM | Flu NS1 inh inactive | PR8 titer inactive
Cc1c(Cl)cccc1NC(=O)CSc1nncn1-c1ccccn1	NS1 inh inconclusive | Flu NS1 inh inactive | PR8 titer inactive
CC(C)OCCCNC(=O)c1c(N)n(/N=C/c2ccccn2)c2nc3ccccc3nc12	RE007 growth inh inconclusive, NS1 inh 8.9µM | Flu NS1 inh inactive
COc1cccc(OC)c1C(=O)Nc1nc(-c2ccccc2)cs1	Pf growth 48h inconclusive, NS1 inh 13µM | Flu NS1 inh inactive
O=C(Cc1ccc(Cl)cc1)Nc1ccc(N2CCN(C(=O)c3ccco3)CC2)c(Cl)c1	Pf growth 48h 11.7µM, NS1 inh 0.282µM | Flu NS1 inh inconclusive
CN(C)S(=O)(=O)c1ccc(Cl)c(NC(=O)COC(=O)/C=C/c2ccc(S(=O)(=O)N3CCOCC3)cc2)c1	NS1 inh 20µM | Flu NS1 inh inconclusive
CCc1cc(=O)oc2c(C)c(OS(C)(=O)=O)ccc12	none (no result: Pf growth 48h, Pf growth 96h, SARS PLP yeast, NS1 inh)
COc1cccc(N(C(=O)Cn2nnc(-c3ccc(C)cc3)n2)C(C(=O)NC(C)(C)C)c2c[nH]c3ccccc23)c1 (stereo not drawn)	Pf growth 48h 11.7µM, Pf growth 96h 2.33µM, NS1 inh inconclusive | Flu NS1 inh inactive
CCOC(=O)C1CCN(C(=O)CSc2ccccc2)CC1	NS1 inh 11.2µM | Flu NS1 inh inactive
CCN(CC)C(=O)CSc1nnc(-c2ccccc2)n1N	NS1 inh 6.31µM | Flu NS1 inh inactive
CCOc1ccc(CCN2C(=O)C(=O)N([C@@H](Cc3ccccc3)CN3CCC[C@H]3CN3C(=O)C(=O)NC[C@@H]3Cc3ccccc3)C[C@@H]2CC(C)C)cc1	none (no result: Pf growth 48h, Pf growth 96h, SARS PLP yeast, NS1 inh)
O=C(c1cc(S(=O)(=O)NCc2ccco2)ccc1Br)N1CCOCC1	Pf growth 96h inconclusive (no result: NS1 inh)
COc1ccc(CCNC(=O)c2cc3c(=O)n4ccccc4nc3n(CC3CCCO3)c2=N)cc1 (stereo not drawn)	none (no result: Pf growth 48h, Pf growth 96h, SARS PLP yeast, NS1 inh)
Cc1ccc(S(=O)(=O)N2CCC(=O)N(C(COCc3ccc(Cl)cc3Cl)Cc3ccccc3)CC2)cc1 (stereo not drawn)	Pf growth 48h inconclusive, Pf growth 96h inconclusive, NS1 inh inconclusive | Flu NS1 inh inactive | PR8 titer 7.5
Cc1ccc(NC(=O)CN2C(=O)S/C(=C\c3cc(C)n(-c4cccc(C(=O)O)c4)c3C)C2=O)cc1	NS1 inh 11µM | Flu NS1 inh inactive
CCC(C)NC(=O)c1c(N)n(/N=C/c2ccccn2)c2nc3ccccc3nc12 (stereo not drawn)	NS1 inh 11µM | Flu NS1 inh inconclusive
O=C(NNc1nc2cc3c(cc2s1)OCO3)c1ccc(F)cc1	Pf growth 96h inconclusive, NS1 inh inconclusive | Flu NS1 inh inactive
CCCCC#Cc1nc(N)c2ncn([C@@H]3O[C@H](C(=O)NCC)[C@@H](O)[C@H]3O)c2n1	none (no result: Pf growth 48h, Pf growth 96h, SARS PLP yeast, RE007 growth inh)
N#CCSCC(=O)Nc1ccc(F)cc1	NS1 inh 14µM | Flu NS1 inh inactive
COc1ccc(-c2csc(C(C)(NC(C)=O)c3ccccc3)n2)cn1 (stereo not drawn)	none (no result: Pf growth 48h, Pf growth 96h, SARS PLP yeast, NS1 inh)
C#CCOc1ccc(/C=C2/C(=O)NN(c3ccc(F)cc3)C2=O)cc1OC	Pf growth 96h inconclusive, NS1 inh 3.5µM (no result: Pf growth 48h) | Flu NS1 inh inactive
CC1(C)OC(=O)C=C[C@]2(C)[C@H]3CC[C@@]4(C)[C@H](c5ccoc5)OC(=O)[C@H]5O[C@]54[C@]3(C)C(=O)C[C@@H]12	none (no result: NS1 inh)
Cc1cc2cc(CN3C(=O)c4ccccc4C3=O)ccc2n1C	Pf growth 96h inconclusive, NS1 inh inconclusive | Flu NS1 inh inactive
CC(C)Cc1cc(C(=O)N2CCN(C(c3ccccc3)c3ccccc3)CC2)no1	none (no result: Pf growth 48h)
COc1ccc(CCNC(=O)C2CCN(S(=O)(=O)c3ccc(F)cc3)CC2)cc1	Pf growth 48h inconclusive
Cc1ccc(-n2c(O)c(/C=N/Nc3ccc(S(=O)(=O)N4CCOCC4)cc3[N+](=O)[O-])c3ccccc3c2=O)c(C)c1	Pf growth 48h 10µM, Pf growth 96h 2.9µM, NS1 inh 2.5µM | Flu NS1 inh inactive
